# Assay results taken from the supplement of paper PMC12632987.
# T1: USP38, Q8NB14
# T1 chain: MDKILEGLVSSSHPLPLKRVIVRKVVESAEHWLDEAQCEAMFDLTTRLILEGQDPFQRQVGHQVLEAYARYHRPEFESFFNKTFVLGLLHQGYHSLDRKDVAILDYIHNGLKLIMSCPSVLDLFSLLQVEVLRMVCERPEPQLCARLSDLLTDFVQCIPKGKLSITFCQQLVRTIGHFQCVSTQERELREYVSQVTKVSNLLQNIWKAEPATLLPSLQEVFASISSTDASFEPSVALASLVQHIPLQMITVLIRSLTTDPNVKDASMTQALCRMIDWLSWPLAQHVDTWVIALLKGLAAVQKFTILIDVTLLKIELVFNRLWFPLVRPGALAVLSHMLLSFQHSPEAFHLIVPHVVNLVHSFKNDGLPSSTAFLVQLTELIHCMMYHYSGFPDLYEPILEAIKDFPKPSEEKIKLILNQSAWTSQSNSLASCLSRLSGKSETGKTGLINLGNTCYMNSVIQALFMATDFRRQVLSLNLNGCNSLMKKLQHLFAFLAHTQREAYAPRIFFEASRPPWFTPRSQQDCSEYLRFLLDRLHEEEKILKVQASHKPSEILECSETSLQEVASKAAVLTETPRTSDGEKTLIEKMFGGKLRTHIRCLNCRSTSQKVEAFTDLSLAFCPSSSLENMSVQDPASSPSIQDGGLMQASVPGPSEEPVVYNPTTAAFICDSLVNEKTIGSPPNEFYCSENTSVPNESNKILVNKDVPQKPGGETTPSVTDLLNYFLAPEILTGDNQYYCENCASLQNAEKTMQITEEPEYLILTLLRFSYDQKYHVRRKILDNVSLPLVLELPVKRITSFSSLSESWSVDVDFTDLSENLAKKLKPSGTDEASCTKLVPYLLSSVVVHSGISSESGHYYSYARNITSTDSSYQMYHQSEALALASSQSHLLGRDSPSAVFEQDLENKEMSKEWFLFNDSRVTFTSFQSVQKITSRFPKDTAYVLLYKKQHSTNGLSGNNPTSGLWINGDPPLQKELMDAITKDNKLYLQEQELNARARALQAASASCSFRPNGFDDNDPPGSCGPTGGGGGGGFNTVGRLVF
# B1: usp_38_diff_out_18_14_325 (protein)
# chain: DAELIAATLANLKSLTEETKKDTERLEKVVEKLKDDPESARSLLETRRQAYEGVKEYAEETKKEAEANGDKELAAAAQELKDAAEKALEKIDKLLKELEA
# B2: usp_38_diff_out_18_14_326 (protein)
# chain: SEELTEATLSNLKSLTEETKKTTERLKKIVEKLKDDKESALSLLDTRTQAFKGVLKYAEETEKEAKKAGNEELLAAAKELKEAAKKALEEIEKLKKELEE
# B3: usp_38_diff_out_18_14_292 (protein)
# chain: SEELSEAEKSVLETLKKDVREDTERTIRLLEKVKDDPERVKRVVERARRNLAGVRAYAEEVKERAEKRGDEETVKAAEELLKEVEKAEERIEKAEEEVLK
# B4: usp_38_diff_out_18_14_303 (protein)
# chain: GEELAKAELENLKQLKADVKAYTERVIRLLEAARDDPERVKRIYERAQRDLAGVETYAKEVKKEAEKRGDKELVKAAEELLKEVAAARERVEAAYRAVMA
# B5: usp_38_diff_out_18_14_295 (protein)
# chain: SEELSKAEISVLETLTKEVEADTDRTIALLEKVADDPERVKRIVERANRNLAGVRAYAEEVKERAEERGDEETVKKAEELLKKIDEAEARIAAAEAAVRA
# B6: usp_38_diff_out_18_14_304 (protein)
# chain: SEELAAALKSNLESLTKEVKEDTERVIKLLKKRKDDPEEVKRIYERAERNLAGVEAYAKEVKAEAEKAGDAETVAAAEALLKEVKEAREKVKKAYEEVMA
# B7: usp_38_diff_out_18_14_294 (protein)
# chain: SSELSEAEVSALELLKKEVREDTERTIRLLEKVKDDPERVKRIVERRQRNLAGVRAYAEEVRRRAEELGDEETVAAANELLAEIDKAEKEVEEAVKRVEA
# B8: usp_38_diff_out_18_14_296 (protein)
# chain: SSELSEAERSVLELLKEEVKKDTERTIKLLEKVKDDPERVKRIVERAERNLAGVRAFAEEVKERAEKEGDEETVKAAEELLAEIDAARERIAAAREKVLA
# B9: usp_38_diff_out_18_14_316 (protein)
# chain: SEEEEEALLSAVEILKADVERDTDRKIRLLEKAKDDPELVERIYERALRDLAGVEAYAKEVEKEAKKNGNEKLLKAAKELLKTVAAARERLEAAYKEVMA
# B10: usp_38_diff_out_18_14_319 (protein)
# chain: MEELIEAEKANLKSLTAEVERDTARRLAVVDALRDDPDAAQSLLDTAAQALQGVIAYAEEVAKRAEELGNEELKKAAEELKAAARAALARLEARRAELAA
# B11: usp_38_diff_out_18_14_302 (protein)
# chain: AAELAAAKKSNLESLKKDVEEDTKRVIELLEKAKDDPERVKRIYENAKRNLAGVRKYAEEVKKEAEEAGDKETVAAAEELLKTIEEAEKKVEEAYKKVMA
# B12: usp_38_diff_out_18_14_328 (protein)
# chain: SAELREALLSNLETLTKEVKEVTERTLKIVDKLKGDPEAARSLLDTRIQALEGVIKYAEEVAKEAKAAGDKELEAAAEKLKKEAEKAKKELEEKKKALEA
# B13: usp_38_diff_out_18_14_323 (protein)
# chain: SEELREATKSNLKTLTAEIKEWTARRLKVIEKLKDDPESATSLLDTAKQALQGVIKYAEEVKREAEEEGDEELKKAATETKKAAEDALKQLEAKEAKLKA
# B14: usp_38_diff_out_18_14_311 (protein)
# chain: AEELAQAELDNLKSLTTAVTADTARVIRLLEQSKDDPERVKRIYERAKRNLAGVETYAQEVKARAEAAGDADLVAAADALLATVAAARAAIEAAYKAVMA
# B15: usp_38_diff_out_18_14_300 (protein)
# chain: SAELAEALKSNLEILKEDVKRYTERVIRLLRKNKDDPERVKRIYERAKRDLEGVRKFAEEVLKLAKEEGDEETAKAAEELLKTIEEEEKRIEEEYKRVMA
# B16: usp_38_diff_out_18_14_327 (protein)
# chain: SEELKEALLSNLKLLKEEVKKDTERTLKILEKLKGDPESARSLIDTRIQALEGVIKYAEEVAKMAKEEGDEELKKAAEELKKEAEEAKKKLEEKRKELEK
# B17: usp_38_diff_out_18_14_317 (protein)
# chain: SEELSKALLSNLKTLTKEVEEDTKRLEKIVEALKDDPEAARSLLETRRQAYEGVAKYAKEVLKEAKEAGDEELAKAAEELLKAAEKALEEVEKRLKELEE
# B18: usp_38_diff_out_18_14_308 (protein)
# chain: AEELAAAKKSNLESLKEEVKKYTERVIELLKKAKDDPERVKRIYERAQRDLEGVRTYAEEVLKEAEAAGDEETKAAAKELLKEIDEAKKKVEKAYKEVMA
# B19: usp_38_diff_out_18_14_309 (protein)
# chain: SAELAEAKKKNLEQLTTDVKEDTERVIRLLRKRRDDPEAVKRLYERAQRNLAGVRKYAEEVKKEAEKAGDKETVAAAEKLLKEVAEAEKRIEEEYARVMA
# B20: usp_38_diff_out_18_14_297 (protein)
# chain: SEELSEAEISNLELLKKEVEEDTERTIELLEKVKDDPERVKRIVERALRNLAGVEAYAKDVKERAEKEGNEKTVAAANELLATIEEARKRIEEKYKKVME
# B21: usp_38_diff_out_18_14_313 (protein)
# chain: SEELREAEKSSLEILKKDVEEDTERKIKLLKKAKNDPERVKRIYERAMRDLEGVKKYAEEVLKRAEEEGDEETKKAAEELLKKVEEARERLEKAYKEVME
# B22: usp_38_diff_out_18_14_314 (protein)
# chain: SEELEEAELSALKTLTADVEADTARKIELLEKAKDDPERVKRIYDRALRDLAGVRTYAEEVLKRAKERGNEELLAAAEALLATVDAAEARLTAKYEEVMK
# B23: usp_38_diff_out_18_14_312 (protein)
# chain: SEEEAEALLSSVEILTADVERDTARKIRLLEAAKDDPELVERIYERALRDLAGVEAYAEEVLAQAKAEGNAELEAAAQALLATVAAARARLEAAYAAVRA
# B24: usp_38_diff_out_18_14_324 (protein)
# chain: SEELIKARISNLKSLTEEVKKVTARKLKVIDALKDDPESATALIDTQLQALEGVIKYAEEEKKEAEKLGNEELIKAAEELKKAAEEAKAELEKKRKELAA
# B25: usp_38_diff_out_18_14_299 (protein)
# chain: SAELAEAKAANLKLLKTDVKEDTERVIKLLKKNKNDPERVKRIYDRAKRNLAGVRTYAEEVLEEAKAAGDAATAAAAQELLKTIDEEEKKIEEEYKKVMA
# B26: usp_38_diff_out_18_14_315 (protein)
# chain: SEELQEAELSSLKILKEDVVRDTERAIRLLEKSKDDPERVKRIYERRMRNLAGVREYAKEVLERAKKEGNEELLKAAEELLKTVDAAEERLEAKYKEVMA
# B27: usp_38_diff_out_18_14_306 (protein)
# chain: SEELAEAERSNLESLKKDVKEYTERVIKLLEKAKDDPERVKRIYERAKRNLAGVEEYAKEVLKRAKEAGDEETVKAAEELLKTIEEARKKVEEAYEKVMK
# B28: usp_38_diff_out_18_14_293 (protein)
# chain: DAELSAAERSALATLRTDVAADTARTIALLKRVKDDPERVDRVVERARRNLAGVRAFAEEVLREAEERGDEETVAAARELLAAIDAAEAAVAAAAAAVRA
# B29: usp_38_diff_out_18_14_301 (protein)
# chain: SEELAEALRSNLELLKEDVKEDTERVIRLLKKNKNDPERVKDIYERAKRNLAGVREYAEEVLEEAEEAGDEETAEAARELLETIEEERKKIEEEYKKVMA
# B30: usp_38_diff_out_18_14_307 (protein)
# chain: GEELAAAQLSNLNSLKTDVEKDTERVIKLLKKAKDDPERVKRIYERAKRNLAGVRTYATEVKEEAEKAGNAELVAAANDLLATIDDAEKKIEEEYKKVMA
# B31: usp_38_diff_out_18_14_310 (protein)
# chain: SEELAEAEKSNLEKLTKEVEEDTERVIRLLEKAKDDPERVKRIYERAKRNLAGVETYAKEILERAKKAGDEETKKAAEELLKKIAEARERIEKAYEEVMK
# B32: usp_38_diff_out_18_14_318 (protein)
# chain: SEELIKQTLSNVKKLTEEVKKDTKRTLKILEKLKDDKESALSLIDTRIQALNGVIKYAEELKKEAEKLGNKELAEAAKELIKAAKEAKKELEKRKKALKE
# Molecular target: T1, USP38, Q8NB14
# Experiment: median log2 fold change of GCK-ALFA target abundance (FLAG IP / Myc IP barcode read proportion) (log2 ratio); each designed protein is fused to an ALFA-tag nanobody in HEK293 cells to bring the named protein to FLAG-tagged glucokinase (GCK); Myc marks an untargeted standard; higher = target protein stabilised (more abundant)
# Conditions: target protein: 3xFLAG-MCP-GCK-ALFA reporter; HEK293 landing pad (RPLP)
# Outline: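 The readout is target abundance, the per-binder median log2 ratio of FLAG to Myc barcode read proportions. It came from HEK293 landing-pad cells carrying a recombined ALFA-nanobody-fused binder library, induced with 2 μg mL^−1 doxycycline and transfected with a plasmid for a FLAG-tagged target and a Myc-tagged standard. After 48 h, lysates were immunoprecipitated with anti-FLAG and anti-Myc, and circular RNA barcodes were reverse transcribed, amplified and sequenced. Each barcode needed a proportion of at least 10^−7 in both replicates and each binder at least 3 barcodes per replicate, a pseudocount of 10^−6 was added, and the replicates were pooled.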
row,Binder,median log2 fold change
1,B1,0.134
2,B2,-0.166
3,B3,0.0826
4,B4,-0.327
5,B5,0.017
6,B6,0.296
7,B7,0.136
8,B8,-0.447
9,B9,0.00386
10,B10,0.235
11,B11,0.326
12,B12,-0.102
13,B13,-0.403
14,B14,-0.0344
15,B15,-0.852
16,B16,-0.444

row,Binder,median log2 fold change
1,B17,-0.378
2,B18,-0.392
3,B19,-0.138
4,B20,0.335
5,B21,0.328
6,B22,0.22
7,B23,0.0395
8,B24,0.13
9,B25,-0.444
10,B26,0.253
11,B27,-0.549
12,B28,-0.59
13,B29,-0.149
14,B30,-0.0463
15,B31,0.384
16,B32,-0.746
